An excerpt weighted towards active compounds, which were near 5.2% of everything screened.
SMARCA2 act = activators of SMARCA2 function | 370,000 tested, 1% active | activation, % at 9.1 µM | MG213 cells, MMTV-luciferase reporter, dexamethasone, overnight; in the data active = activation above about 7.8%;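 note: 0% = vehicle wells and 100% = reference activator wells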
NadD block = inhibitors of Staphylococcus aureus NadD; purified NadD enzyme, colorimetric absorbance read-out; inhibition, % at 20 µM; 360,000 tested, 0.78% active; AID 602399; in the data active = inhibition above about 26%
GRIN3A LBD mod = NR3A (human) ligand-binding domain modulation. AID 1259313. NR3A LBD differential scanning fluorimetry, Tm shift; 0% = protein alone, 100% = glycine-bound protein. Tm shift relative to glycine control, % at 25 µM. 340,000 tested, 2.5% active;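 active = melting temperature shift of at least 10% of the positive control shift, at one fixed dose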
SKN-1 block = C. elegans SKN-1 inhibition | 360,000 tested, 0.49% active | inhibition, % at 21.8 µM | C. elegans VP596 Pgst-4::GFP/RFP ratio, acrylamide-induced, 24 h | AID 624304;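 active = interference check ratio from 0.5 to 1.5 plus GFP to RFP signal ratio inhibition reaching or exceeding a fixed threshold, cut at about 30% in these data, passing the limit was not always enough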
Vif imaging = blocks HIV Vif function; inhibition, % at 7.49 µM; 340,000 tested, 0.35% active; HEK293T cells, Vif self-association by quenched fluorescence, imaging, 24 h; AID 602346; in the data active = inhibition above about 50%, passing the limit was not always enough
esBAF inh = inhibitors of esBAF chromatin remodeling in mouse ES cells; Bmi1-luciferase knock-in reporter, 24 h; 100% = twice the neutral-well signal; 350,000 tested, 2% active; reporter increase, % at 12.5 µM; AID 602393; in the data active = activation above about 40%;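 note: 0% = median of the plate's neutral control wells and 100% = double that signal; a rise in the Bmi1 reporter signal indicates esBAF inhibition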
* hit, by the source's call; · = not tested or not shown.

SMILES	SMARCA2 act	NadD block	GRIN3A LBD mod	SKN-1 block	Vif imaging	esBAF inh
O=C(/C=C/c1ccc(Cl)cc1Cl)Nc1ccncc1	-2	-9	32*	14	·	·
CCc1ccc(/C=C/C(=O)c2cc(Br)ccc(=O)c2O)cc1	-3	2	-3	8	9	3
Cc1ccc(C(=O)NC(=S)Nc2cccc3nsnc23)cc1	3	-1	0	10	1	63*
CC1CCN(CC(=O)Nc2cccc(C(=O)Nc3cccc(C(F)(F)F)c3)c2)CC1	-5	-7	-30	44*	3	-9
O=C(CCS(=O)(=O)c1ccccc1Cl)NC1CCCCCC1	-1	2	2	4	9	49*
Cc1cccc(C(=O)O/N=C(\N)c2ccccn2)c1	-5	-2	3	37*	15	-73
C[C@H](CO)N1C[C@H](C)[C@@H](CN(C)C(=O)c2cnccn2)Oc2cc(Br)ccc2S1(=O)=O	·	·	·	·	·	-4
Cn1c(=O)n(C)c2cc3[nH]cnc3cc21	-3	-6	-1	10	-5	15
CN(Cc1ccccc1)C(=O)c1[nH]cnc1C(=O)Nc1ccc(Cl)cc1	-1	2	-4	-9	-17	40
CCCNC(=O)[C@@H]1[C@@H](CO)[C@@H]2Cn3c(ccc(-c4cccc(OC)c4)c3=O)[C@H]1N2CCC	·	·	·	·	·	-2
CCSc1ccc(-c2cccc([N+](=O)[O-])c2)nn1	1	-4	0	15	-2	49*
CCC(=O)N1C[C@@H](C)[C@H](OC)CN(C)C(=O)c2ccc(NC(=O)c3cnccn3)cc2OC[C@@H]1C	·	·	·	·	·	0
C[C@H](CO)N1C[C@H](C)[C@@H](CN(C)CC2CCCCC2)OCCCC[C@H](C)Oc2ccc(NS(=O)(=O)c3ccccc3)cc2C1=O	·	·	·	·	·	4
COc1cc(OC)cc(C(=O)N[C@H](C(=O)OCC(N)=O)C(C)C)c1	1	-1	11*	-6	5	·
CN1CCN(C(=O)C[C@@H]2C[C@@H]3c4cc(NC(=O)Nc5ccc(F)cc5)ccc4O[C@@H]3[C@@H](CO)O2)CC1	·	·	·	·	·	-4
COc1ccc(S(=O)(=O)N2CCOCC2)cc1NC(=O)CCNC(=O)c1ccc(Br)cc1	-1	0	0	10	12	6
Fc1ccc(-c2csc(-c3ccncc3)n2)cc1	4	-1	26*	70*	-3	30
Cc1ccc(SCCNC(=O)CN2C(=O)c3ccccc3S2(=O)=O)cc1	1	-4	2	37*	31	3
O=C(CSc1nnc(NC(=O)c2ccccc2Cl)s1)Nc1ccc2c(c1)oc1ccccc12	11*	·	·	·	·	·
CC(=O)Nc1ccc(NC(=O)c2ccc(OCc3c(C)noc3C)cc2)cc1	-1	3	1	-6	60*	-6
O=C(Nc1ccc(Cl)c(Cl)c1)c1cccc(S(=O)(=O)NCc2cccnc2)c1	-6	3	11*	-4	1	·
COc1cccc(NC(=O)c2ccncc2)c1	0	-3	-3	-9	11	10
O=c1[nH]c(SCc2nc3c(cnn3-c3ccccc3)c(=O)[nH]2)nc2ccccc12	1	19	-6	-24	-10	44*
C[C@@H]1CN([C@H](C)CO)C(=O)c2c(c3ccccc3n2C)-c2ccccc2CO[C@@H]1CN(C)C(=O)c1ccncc1	·	·	·	·	·	4
O=[N+]([O-])c1ccccc1-c1cc(-c2cc(Cl)ccc2O)n[nH]1	-1	-1	18*	8	-10	·
SMILES	SMARCA2 act	NadD block	GRIN3A LBD mod	SKN-1 block	Vif imaging	esBAF inh
O=C(C[C@@H]1CC[C@@H]2[C@H](COC[C@@H](O)CN2C(=O)Nc2ccc(F)cc2)O1)NC1CCC1	·	·	·	·	·	1
CN1CCN(c2ccc(-c3cccc(NC(=O)COc4ccc(Cl)cc4)c3)nn2)CC1	3	-6	0	-4	-12	2
Oc1cccc(/C=N/N(Cc2ccccc2)c2ccccc2)c1	-4	-7	16*	-5	-10	·
CO[C@@H]1CN(C)C(=O)c2ccc(NS(=O)(=O)c3ccccc3)cc2OC[C@@H](C)N(Cc2ccccn2)C[C@H]1C	·	·	·	·	·	-3
COc1cccc(C(=O)NCCCNC(=O)c2cccc(OC)c2)c1	-4	-6	2	-11	-2	-4
CC(=O)c1sc(NCc2ccc(C)cc2)nc1C	3	-2	1	0	18	53*

Screening results from PubChem.
